Assay outcomes as filed in PubChem.
ELG1 genotoxic: genotoxicity induction in ELG1-luciferase HEK293T cells; HEK293T ELG1-luciferase reporter, luminescence, 16 h; Potency, µM (doses to about 46 µM), most hits filed as activators; 1.3% of 330,000 active; note: nearly all actives have a fitted effect of over 60% in size
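HEK293T cells expressing luciferase-tagged ELG1 were exposed to compound or DMSO vehicle for 16 hr at 37 °C and 5% CO2. Luciferase activity was then measured with ONE-Glo after 30 min at room temperature.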
ELG1 DNA repair: inhibitors of ELG1-dependent DNA repair in HEK293T cells; HEK293T ELG1-luciferase reporter, luminescence, 16 h; DNA damage induced by 5-fluorouridine; Potency, µM (top dose mostly 46.1 µM), most hits filed as inhibitors; 2.3% of 330,000 active; AID 504467; note: nearly all actives have a fitted effect of over 55% in size
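DMSO vehicle served as the neutral condition. Each well held 2,000 cells given 5-fluorouridine plus compound; after 16 hr at 37 °C/5% CO2, ONE-Glo was added and luciferase measured 30 min later.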
SW480 rereplic: induces DNA re-replication in SW480 colon adenocarcinoma cells; SW480 DNA re-replication, Hoechst DNA content imaging, 48 h; Potency, µM (top dose mostly 46.1 µM), hits mostly activators; 1.8% of 340,000 active; note: nearly all actives have a fitted effect of over 55% in size
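Hoechst fluorescence of nuclei (405 nm excitation, 500-530 nm emission) measured by plate-scanning imager after 48 hr compound exposure at 37 C; re-replication scored as increased number of nuclei with elevated intensity.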
MCF10A rerep: DNA re-replication induction in MCF 10a cells; MCF 10A DNA re-replication, Hoechst nuclear intensity, 48 h; 2.9% of 350,000 active; Potency, µM (top dose mostly 46.1 µM), actives largely listed as activators; note: nearly all actives have a fitted effect of over 50% in size
AT treatment: potential ataxia-telangiectasia treatment | F2112 A-T fibroblasts, KAP-1 phosphorylation AlphaLISA; neocarzinostatin DNA damage 30 min before lysis | Potency, µM (titrated, usually from 57.5 µM), actives largely listed as activators | 0.19% of 320,000 active | AID 485349; note: nearly all actives have a fitted effect of over 45% in size
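hTERT-immortalized A-T patient fibroblasts (F2112), 500 cells/well in OPTI-MEM, 1% FBS, got compounds for 60 min, then NCS for 30 min at 37C. Lysates were then assayed for phospho-KAP-1 by AlphaLISA (anti-pKAP1 donor, anti-KAP1 acceptor beads), 6 hr at 25C.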
p53 reactivation: restores transcriptional activity of mutant p53; 0.063% of 320,000 active; Potency, µM (titrated, usually from 92.2 µM), hits mostly activators; H1299 p53-A138V BP100-luciferase reporter, luminescence, 24 h; note: nearly all actives have a fitted effect of over 45% in size
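H1299 (p53-null), stable ts p53-A138V + BP100-Luc; 1000 cells/well, Opti-MEM/10% FBS; cpd 4 pt, 1:5; 24 h, 37 deg C, 5% CO2; detection reagent 10 min RT; luminescence.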
Each line names hits and unclear results; the compound was inactive in the other large screens. Compounds with a hit are over-represented: about 7.1% of the library has one in this group of screens. Calls come from the whole dose curve; as a rule, active = well fitted curve in the direction sought with a large enough effect; inconclusive = small, poorly fitted or top-dose-only effect, or another doubt; inactive = no such curve, though single readings can be large; an effect the other way counts as inactive or inconclusive.

O=c1c2c(nc(NCCO)n1CC1CCCCC1)-c1ccccc1CC21CCCC1	ELG1 DNA repair inconclusive, MCF10A rerep 23.1µM (no result: AT treatment)
O=C(CS(=O)(=O)Cc1ccccc1)N1CCN(c2ccccc2F)CC1	none
CC1=C(c2ccccc2)CCC1=O	none (no result: ELG1 genotoxic, ELG1 DNA repair, AT treatment, p53 reactivation)
Nc1ccc2oc(-c3cccc(Br)c3)nc2c1	ELG1 genotoxic 2µM, ELG1 DNA repair inconclusive, SW480 rereplic inconclusive, MCF10A rerep inconclusive
C/C(=N\NC(=O)c1ccc(O)cc1)c1ccc(N2CCOCC2)cc1	none
CCCCCCCCNC(=O)/C(C#N)=C/c1ccccc1[N+](=O)[O-]	ELG1 genotoxic inconclusive, MCF10A rerep inconclusive, AT treatment 25µM
COCCNC(=O)COC(=O)/C=C/c1c(C)nn(Cc2ccc(Cl)cc2Cl)c1Cl	MCF10A rerep 12.6µM
COCCCn1c(=N)c(C(N)=S)cc2c(=O)n3cccc(C)c3nc21	SW480 rereplic 16µM, MCF10A rerep inconclusive (no result: ELG1 genotoxic, ELG1 DNA repair, AT treatment, p53 reactivation)
COc1cc(-c2nccc3cc4c(cc23)OCO4)cc(OC)c1OC	SW480 rereplic 5.8µM, MCF10A rerep 15µM (no result: ELG1 genotoxic, ELG1 DNA repair, AT treatment, p53 reactivation)
O=C(NCC(c1ccco1)N1CCN(c2ccccc2F)CC1)c1cccs1 (configuration not stated)	none
COc1ccc(N(CC(=O)NCCC2=CCCCC2)S(=O)(=O)c2ccccc2)cc1OC	ELG1 DNA repair inconclusive
COc1ccccc1Nc1cc2cc(Br)ccc2c(=O)[nH]1	SW480 rereplic inconclusive, MCF10A rerep 20.6µM (no result: ELG1 genotoxic, ELG1 DNA repair, AT treatment, p53 reactivation)
COC(=O)CC1COc2ccccc2N1S(=O)(=O)c1ccc(OC)cc1 (configuration not stated)	ELG1 DNA repair inconclusive, SW480 rereplic inconclusive, MCF10A rerep 14.6µM
CCCCn1c(N)c(N(Cc2ccccc2OC)C(=O)CCC(C)C)c(=O)[nH]c1=O	none
O=C(O)c1ccc(COc2ccc(CO)cc2Cl)cc1	ELG1 genotoxic 9.2µM, ELG1 DNA repair inconclusive
O=C(Nc1ccc(-c2nc3ccccc3[nH]2)cc1)c1ccc2c(c1)OCO2	ELG1 DNA repair inconclusive
Cc1ccc(C(=O)Nc2ccc3c(c2)OCO3)o1	ELG1 genotoxic 14.6µM, ELG1 DNA repair inconclusive, p53 reactivation inconclusive
Cc1ccc(-n2nc(CC#N)c(C#N)c2N)cc1	ELG1 DNA repair inconclusive
COc1ccc(CN=C2Nc3ccccc3CS2)cc1	ELG1 genotoxic inconclusive, ELG1 DNA repair inconclusive, MCF10A rerep inconclusive, p53 reactivation 10µM
CCOC(=O)c1cc([N+](=O)[O-])c([N+](=O)[O-])cc1NC(C)=O	ELG1 DNA repair inconclusive, SW480 rereplic inconclusive, MCF10A rerep 10µM
COc1ccc(OC)c(CN2CCC(C(=O)N3CCOCC3)CC2)c1	SW480 rereplic 0.52µM, MCF10A rerep inconclusive
COc1ccc(OC)c(C=Nc2ccccc2-c2nc3ccccc3[nH]2)c1	ELG1 genotoxic inconclusive, ELG1 DNA repair inconclusive, p53 reactivation inconclusive
Cc1sc(N)nc1-c1c(C)n(C)c2ccccc12	none
O=C(Nc1cccnc1)Nc1cccc(F)c1	ELG1 DNA repair inconclusive (no result: p53 reactivation)
COc1cc(OC)cc(C(=O)Nc2ccccc2-c2nnn(CC(=O)Nc3cc(C)on3)n2)c1	ELG1 genotoxic inconclusive
CCN(CC)c1ccc(Nc2cc3n(c(=O)n2)CCc2cc(OC)c(OC)cc2-3)cc1	ELG1 DNA repair 5.2µM, SW480 rereplic inconclusive, MCF10A rerep inconclusive
O=C(/C=C/c1cccc(C(F)(F)F)c1)OCC(=O)N1CCN(c2ccccc2)CC1	none
O=C1C(=O)c2c(C(=O)c3ccccc3)coc2-c2ccccc21	ELG1 genotoxic 10µM, ELG1 DNA repair inconclusive, SW480 rereplic inconclusive, MCF10A rerep 21µM, p53 reactivation inconclusive (no result: AT treatment)
Clc1ccc(N2COC3c4cccc5cccc(c45)C32)cc1 (configuration not stated)	ELG1 DNA repair inconclusive
Cc1cccc(-c2nc(-c3ccncc3)no2)c1	ELG1 genotoxic 9.2µM, ELG1 DNA repair inconclusive, p53 reactivation inconclusive
CCOc1ccccc1NC(=O)c1cccc(NC(=O)c2ccco2)c1	ELG1 DNA repair inconclusive, SW480 rereplic 7.3µM, MCF10A rerep 6.5µM
CCN1CCN(c2ccc(S(=O)(=O)N3CCOCC3)cc2NC(=O)C(C)Oc2cccc(Cl)c2)CC1 (configuration not stated)	ELG1 DNA repair inconclusive
COc1ccc(SCCN2CC[C@@H](O)CCC2=O)cc1	ELG1 DNA repair inconclusive
N#C/C(=C/c1ccc(O)c([N+](=O)[O-])c1)C(=O)Nc1ccccc1	SW480 rereplic 6.5µM, MCF10A rerep 4.6µM, p53 reactivation inconclusive
CCOC(=O)N1CCN(C(=O)C2CCC(=O)N(CCCc3ccccc3)C2)CC1 (configuration not stated)	none
Cc1ccc(NC(=O)C(=O)c2c(-c3ccccc3)cc3ccccn23)cc1S(=O)(=O)N1CCOCC1	ELG1 DNA repair 9.2µM
Cc1ccc(NC(=S)N(CCN(C)C)Cc2cc3cccc(C)c3[nH]c2=O)cc1	SW480 rereplic 21µM, MCF10A rerep inconclusive
Cc1cc(C)cc(NC(=O)Cn2c(=O)oc3cc(S(=O)(=O)N4CCC(C)CC4)ccc32)c1	SW480 rereplic inconclusive, MCF10A rerep 16µM
O=C(NCc1cccs1)C(=O)NCC(c1ccco1)N1CCN(c2ccccc2F)CC1 (configuration not stated)	ELG1 DNA repair 18µM
CCN(CC(=O)NCc1ccc(Cl)cc1)C(=O)CCC(=O)c1ccc(F)cc1	none
CC(=O)c1cccc(Nc2nc(-c3sc(C)nc3C)cs2)c1	ELG1 DNA repair 16µM (no result: p53 reactivation)
Cc1ccc(N2CC(O)=C(c3ccccc3)C2=N)cc1	none
O=C(NCCN1C(=O)S/C(=C\c2ccc(Cl)c(Cl)c2)C1=O)c1ccc2c(c1)C(=O)N(Cc1ccncc1)C2=O	ELG1 DNA repair 9.2µM, MCF10A rerep 16µM
CC1(c2ccc(OCC#N)cc2)C=C(c2ccc(OCC#N)cc2)n2nc(C(F)(F)F)nc2N1 (configuration not stated)	ELG1 DNA repair inconclusive, SW480 rereplic inconclusive, MCF10A rerep 18.4µM
Cc1ccc(-c2csc(/C=C3\SC(C)C(=O)N3CC(=O)Nc3ccccc3F)n2)cc1 (configuration not stated)	MCF10A rerep 18.4µM
Cc1ccc(-c2nn3c(C)nnc3c3ccccc23)cc1S(=O)(=O)N1CCN(CCO)CC1	ELG1 genotoxic inconclusive, ELG1 DNA repair inconclusive
Cc1cc(-c2nc(C)c(C(=O)NN)s2)no1	ELG1 DNA repair inconclusive, SW480 rereplic inconclusive, MCF10A rerep 18µM
O=C(Nc1ccc2c(c1)OCCO2)c1ccc(Br)cc1	ELG1 genotoxic inconclusive, ELG1 DNA repair inconclusive, SW480 rereplic inconclusive
CCCCn1nc(NC(=O)COC)c2cc3cc(OC)ccc3nc21	ELG1 DNA repair inconclusive, SW480 rereplic 14.6µM, AT treatment inconclusive
Cc1cc(O)cc2c(=O)c3ccccc3sc12	ELG1 DNA repair inconclusive, SW480 rereplic inconclusive, MCF10A rerep 18µM
COc1ccc(CC2(CO)CCN(S(=O)(=O)c3cccc4cccnc34)CC2)cc1	none (no result: p53 reactivation)
O=c1c2ccccc2oc2ccc(C#CC3(O)CCCCC3)cc12	MCF10A rerep inconclusive (no result: ELG1 genotoxic, ELG1 DNA repair, AT treatment, p53 reactivation)
Cc1noc(/C=C/N(C)C)c1S(=O)(=O)N1CCC(C(=O)NC(C)(C)C)CC1	none
